High-throughput results: PubChem, several laboratories
Sampled rows, rich in hits. Any-hit rate of the full collection: about 2%.
TLR4-MyD88 BLA – blocks binding of human TLR4 to MyD88. 0.18% of 200,000 active. HeLa CL3-4 TLR4/MyD88 BLA complementation, FRET ratio. O00206+Q99836. AID 861. inhibition, % at 8.4 µM; in the data active = inhibition above about 25%
Beta2AR agonist – activates human beta-2 adrenergic receptor causing internalization | P07550 | Am2.2-beta2AR cells, FAP receptor internalization, flow cytometry | response, % (no concentration beside the values) | 0.43% of 340,000 active;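 active = response above a set limit, near 3 SD of response in nonfluorescent compounds, cut at about 42% in these data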
ABHD5 PLIN5 PPI – ABHD5-PLIN5 protein interaction inhibition. Split G. princeps luciferase complementation, luminescence, 4 h. inhibition, % at 4 µM. 0.78% of 360,000 active;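 active = inhibition above the mean inhibition across every tested compound plus 3 SD, cut at about 22% in these data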
Granule exo inh – blocks lytic granule exocytosis | TALL-104 LAMP-1 surface exposure, flow cytometry; cells stimulated with thapsigargin and PMA | inhibition, % at 10 µM | 0.66% of 360,000 active | AID 651702;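 active = inhibition above about 55%, limit read from the data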
NOD2 RIPK2 PPI – NOD2-RIPK2 protein interaction inhibition. 0.38% of 360,000 active. CHO BLA complementation NOD2-RIPK2, CCF4 ratio. AID 624267. O43353. inhibition, % at 4.98 µM; in the data active = inhibition above about 21%
TLR9-MyD88 block – blocks human TLR9 binding to MyD88; Q9NR96+Q99836; CHO BLA complementation TLR9-MyD88, CCF4 FRET ratio; inhibition, % at 4.98 µM; 0.21% of 340,000 active; AID 504734;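 active = inhibition above the mean over all tested compounds plus 3 SD, cut at about 21% in these data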
Exocytosis CP01 – lytic granule exocytosis inhibition. shares compounds with Granule exo inh. inhibition, % at 10 µM. TALL-104 cells, LAMP-1 externalization, flow cytometry; stimulated with PMA plus thapsigargin. 11% of 1,500 active; in the data active = inhibition above about 60%
Hits are given with their value; – = inactive; · = no result shown; ! = a repeat was not active.

SMILES	TLR4-MyD88 BLA	Beta2AR agonist	ABHD5 PLIN5 PPI	Granule exo inh	NOD2 RIPK2 PPI	TLR9-MyD88 block	Exocytosis CP01
Cc1ccc(S(=O)(=O)Nc2c(O)ccc3ccccc23)cc1	·	–	–	81.9	–	·	–
Oc1ccccc1-c1nc(NC2CCCC2)c2ccccc2n1	·	–	–	63.8	–	–	–
CN1C[C@@H]2C[C@@H](C3=Cc4cc(Cl)ccc4OC3)N3CCC[C@@]23C1=O	–	–	–	–	–	–	·
CC(=O)CCc1oc2ccc(C)cc2c1-c1ccc(C)o1	–	–	–	91	–	–	–
COc1ccccc1CCN1CCCC(CN(C)CC(C)(C)CO)C1 (configuration not stated)	·	–	–	62	–	–	–
COc1cc(C)c(CN2CCC(Cc3ccccc3)CC2)cc1C	·	–	–	56	–	–	–
CC1CCN(C(=O)Cn2nnc(-c3ccccc3)n2)CC1	·	–	–	58.2	–	–	–
N#CCCN(C(=O)CSc1ncccn1)c1ccc2c(c1)OCCO2	·	–	–	–	–	–	·
COc1ccc(-c2csc3ncnc(N4CCN(c5ccccc5)CC4)c23)cc1	·	–	–	69.9	–	–	–
CCOC(=O)c1ccccc1NC(=O)CSc1ccc(-c2ccccn2)nn1	·	–	–	106	–	–	–
Nc1c(Cl)cc(-c2csc(NC(CO)c3nc4ccccc4n3CCOCCO)n2)cc1Cl (configuration not stated)	·	–	–	70	–	–	–
CN(CCOc1ccccc1)CC(=O)Nc1ccc([N+](=O)[O-])cc1Cl	–	–	–	73	–	–	–
Cc1ccc(NC(=O)CSc2nnnn2C2CCCC2)cc1S(=O)(=O)N1CCOCC1	·	–	–	–	–	–	·
Cc1ccnc(Nc2nc(-c3ccc(O)c(O)c3)cs2)c1	·	–	–	72	–	–	–
COc1ccc(CC(=O)Nc2cc(Cl)ccc2N2CCCC2)cc1	·	–	–	67	–	–	–
c1ccc(CCNc2ccnc3cc4ccccc4cc23)cc1	–	81	–	56	–	–	92
COc1ccc(-c2nc3ccc(Br)cn3c2Cc2ccsc2)cc1OC	·	·	–	–	–	·	·
Cc1cccc(/C=N/NC(=O)c2cc(-c3cccnc3)nc3ccccc23)c1	–	–	–	–	–	–	·
O=C(c1cccs1)N1CCN(Cc2nc(-c3ccccc3)no2)CC1	·	·	–	–	–	–	·
O=[N+]([O-])c1ccc(N2CCCCC2)cc1	·	–	–	–	–	·	·
COc1ccccc1OCCn1cc(C(=O)C(C)C)c2ccccc21	·	–	–	60	–	–	–
CCOc1cc(CNCCCN2CCOCC2)cc(Cl)c1OCC(=O)NC(C)(C)C	·	–	–	–	–	–	·
CC(C)C(NS(=O)(=O)c1cccc(C(F)(F)F)c1)C(=O)N1CCc2ccccc2C1 (configuration not stated)	·	–	–	76	–	–	–
CCOC1=C2CN(S(=O)(=O)c3ccc(C)cc3)C(c3ccc(C)cc3)CC2N(S(=O)(=O)c2ccc(C)cc2)C(c2ccccc2)C1 (configuration not stated)	·	·	–	–	–	·	·
CSc1ncc(Cl)c(C(=O)Nc2nnc(SC/C=C/c3ccccc3)s2)n1	–	–	–	–	–	–	·
SMILES	TLR4-MyD88 BLA	Beta2AR agonist	ABHD5 PLIN5 PPI	Granule exo inh	NOD2 RIPK2 PPI	TLR9-MyD88 block	Exocytosis CP01
Cc1cccc(CCN(CC(=O)NCc2ccc(F)cc2)C(=O)c2csnn2)c1	·	–	–	68	–	–	–
COc1cccc(CC(=O)OCC(=O)N(C)CC(=O)Nc2ccccc2Cl)c1	·	–	–	–	–	–	·
COc1ccc([C@H]2[C@H](C(=O)OC(C)(C)C)N3N=Cc4ccccc4C3C23C(=O)c2ccccc2C3=O)c(OC)c1 (some centres not stated)	–	–	–	–	–	–	·
COc1ccc(/C=N/Nc2cc(C)nc3c(C)cccc23)cc1	·	–	–	–	–	–	·
C[C@@H]1CN([C@H](C)CO)C(=O)CCCn2cc(nn2)CO[C@H]1CN(C)C(=O)Nc1ccccc1C(F)(F)F	·	·	–	–	–	–	·
C[C@H]1CN([C@@H](C)CO)C(=O)CCCn2cc(nn2)CO[C@@H]1CN(C)C(=O)Nc1ccccc1F	·	·	–	–	–	–	·
COc1cc(CN(C)CC2CCCN(CCc3ccccc3F)C2)cc(Cl)c1OC (configuration not stated)	·	–	–	56	–	–	–
O=S(=O)(c1ccccc1F)N1CCN(CCOc2ccccc2)CC1	·	–	–	–	–	–	·
Cc1cccc(C)c1NC(=O)C1(C)CSCC(=O)N1Cc1cccc(C(F)(F)F)c1 (configuration not stated)	·	·	–	–	–	·	·
CCOc1ccccc1CNC(c1ccccc1)c1ccccc1	·	–	–	59	–	–	–
Cc1ccc(-c2cc(C(=O)Nc3ccccn3)c3ccccc3n2)o1	–	–	–	88	–	–	–
COCCN(CCOC)Cc1cc(=O)oc2ccc3ccccc3c12	·	·	–	–	–	·	·
CCC1=C2CC[C@H]3C(=O)N(C)C(=O)[C@H]3[C@H]2[C@@]2(Cc3ccccc3)C(=NCC(=O)OC)OC(=O)N2C1=O	·	–	–	84	–	–	–
CCOC(=O)c1c(CN2CCN(CCO)CC2)n(-c2ccccc2)c2cc(Br)c(O)cc12	·	–	–	78.9	–	–	–
COc1ccc(Cc2c(-c3ccco3)nc3c(C)cc(Br)cn23)c(C)c1	·	·	–	–	–	·	·
COc1cc(CN(C)CC2CCCN(CCc3cccc(C(F)(F)F)c3)C2)ccc1O (configuration not stated)	·	–	–	56	–	–	–
COc1ccc(Cl)cc1C(=O)Nc1ccccc1N1CCCCC1	·	–	–	57	–	–	–
CSc1nnc(C)c(/C=C/NOCc2cccc(F)c2)n1	–	–	–	–	–	–	·
Cc1ccccc1Cn1c(C)c(C(=O)N(C)Cc2ccc(F)cc2)sc1=O	·	·	–	–	–	·	·
COc1ccc(NC(=O)CN(C)C(=O)Cc2ccc(-c3ccccc3)cc2)cc1	·	–	–	–	–	–	·
CCN(CC)S(=O)(=O)c1ccc(N2CCCC2)c(NC(=O)c2ccc(OC)cc2OC)c1	–	–	–	72.4	–	–	–
COc1cccc(NC(=O)CN(C)C(=O)CCNS(=O)(=O)c2ccc(C)cc2)c1	·	–	–	–	–	–	·
O=C1NC[C@H](CC2CCCCC2)N(CCc2cc(C(F)(F)F)cc(C(F)(F)F)c2)C1=O	·	·	–	–	–	·	·
Cc1onc(-c2ccccc2)c1C(=O)OCCOc1ccccc1F	·	–	–	80	–	–	–
COc1ccccc1CN1C[C@@H]2C[C@@H](C3=Cc4cc(Cl)ccc4OC3)N3CCC[C@@]23C1=O	–	–	–	56	–	–	–
